From PubChem BioAssay AID1159580 (chemical genetic matrix, 2015)
About 2,000 (36%) of roughly 5,500 compounds were called active. About 18% were inconclusive and are not listed. Cut-off read from the data, not from the text of the source: active = normalized growth mostly below about 0.91 (no sharp cut-off); inconclusive = no clear call, values can overlap the other calls; inactive = mostly above about 0.92. The list shows a part of the results.

Assay: chemical genetic growth profiling, strain panel (AID 1159580);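 note: tested at 20 µM; growth read once vehicle control cultures reached saturation at 30 °C; 1 = growth at the plate median or of vehicle wells; lower values mean less growth of the strain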
Settings: growth OD
[1] = S. cerevisiae deletion strains, locus YHR030C, strain SLT2, active compounds read low

Measured: normalized growth

Cc1cc(C(F)(F)F)c(C#N)c(=O)[nH]1
inactive: S. cerevisiae deletion strains, locus YAL013W, strain DEP1, active compounds read low 1.02 | S. cerevisiae deletion strains, locus YBR229C, strain ROT2, active compounds read low 1 | S. cerevisiae deletion strains, locus YCL061C, strain MRC1, active compounds read low 1 | S. cerevisiae deletion strains, locus YDL101C, strain DUN1, active compounds read low 0.995 | S. cerevisiae deletion strains, locus YDL134C, strain PPH21, active compounds read low 1.01 | S. cerevisiae deletion strains, locus YDR150W, strain NUM1, active compounds read low 0.982 | S. cerevisiae deletion strains, locus YEL061C, strain CIN8, active compounds read low 1 | S. cerevisiae deletion strains, locus YGR078C, strain PAC10, active compounds read low 1 | [1] 1.01 | S. cerevisiae deletion strains, locus YHR087W, strain rtc3, active compounds read low 1 | S. cerevisiae deletion strains, locus YJL187C, strain SWE1, active compounds read low 1 | S. cerevisiae deletion strains, locus YJR043C, strain POL32, active compounds read low 0.997 | S. cerevisiae deletion strains, locus YJR075W, strain HOC1, active compounds read low 1.03 | S. cerevisiae deletion strains, locus YKL190W, strain CNB1, active compounds read low 1.01 | S. cerevisiae deletion strains, locus YLR039C, strain RIC1, active compounds read low 1.04 | S. cerevisiae deletion strains, locus YLR058C, strain SHM2 (second series), active compounds read low 1 | S. cerevisiae deletion strains, locus YLR085C, strain ARP6, active compounds read low 1.03 | S. cerevisiae deletion strains, locus YLR262C, strain YPT6, active compounds read low 1.03 | S. cerevisiae deletion strains, locus YML094W, strain GIM5, active compounds read low 0.997 | S. cerevisiae deletion strains, locus YMR219W, strain ESC1, active compounds read low 1.01 | S. cerevisiae deletion strains, locus YMR263W, strain SAP30, active compounds read low 0.963 | S. cerevisiae deletion strains, locus YNL128W, strain TEP1, active compounds read low 1.02 | S. cerevisiae deletion strains, locus YNL153C, strain GIM3, active compounds read low 1 | S. cerevisiae deletion strains, locus YNL298W, strain CLA4 (second series), active compounds read low 1.02 | S. cerevisiae deletion strains, locus YNL322C, strain KRE1, active compounds read low 1 | S. cerevisiae deletion strains, locus YNR030W, strain Alg12, active compounds read low 1.02 | S. cerevisiae deletion strains, locus YOL006C, strain TOP1, active compounds read low 1.06 | S. cerevisiae deletion strains, locus YPL055C, strain LGE1, active compounds read low 1.02 | S. cerevisiae deletion strains, locus YPL241C, strain CIN2, active compounds read low 0.941 | S. cerevisiae deletion strains, locus YPR135W, strain CTF4, active compounds read low 1.06 | S. cerevisiae strains, strain wild type, active compounds read low 1.02

O=C1CCc2ccc(OCCCCN3CCN(c4cccc(Cl)c4Cl)CC3)cc2N1
inactive: [1] 1.03 | S. cerevisiae deletion strains, locus YHR079C, strain IRE1, active compounds read low 0.961 | S. cerevisiae deletion strains, locus YJL095W, strain BCK1, active compounds read low 0.955 | S. cerevisiae deletion strains, locus YJR066W, strain TOR1, active compounds read low 0.927 | S. cerevisiae deletion strains, locus YLR113W, strain HOG1, active compounds read low 0.959 | S. cerevisiae deletion strains, locus YNL183C, strain NPR1, active compounds read low 0.894 | S. cerevisiae deletion strains, locus YOR231W, strain MKK1, active compounds read low 0.97 | S. cerevisiae deletion strains, locus YPL256C, strain CLN2, active compounds read low 0.975
